Sampled rows, rich in hits. Any-hit rate of the full collection: about 7.4%.
SMN2 splice up: qHTS Assay for Enhancers of SMN2 Splice Variant Expression | HEK293 SMN2-luciferase splicing reporter, luminescence, 30-36 h | Potency, µM (series often up to 46.1 µM), for the others: at the highest dose activity change, positive = activation, actives largely listed as activators | 210,000 tested, 2.8% active; further: % of control where 0% means no effect; nearly all actives have a fitted effect of over 55% in size
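HEK293 cells carry an SMN2 […]–luciferase reporter in which exon 7 inclusion puts luciferase in frame. Cells were plated 10-12 h before compound addition, then incubated 30-36 h at 37C. ONE-Glo luminescence was read; sodium butyrate at 4.5 mM final served as control.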
Rab9 promoter act: qHTS Assay for Rab9 Promoter Activators. Potency, µM (highest dose often 9.22 µM), for the others: at the top dose activation, negative = inhibition, actives largely listed as activators. 320,000 tested, 2.8% active. Huh7 Rab9 promoter-luciferase reporter, luminescence, 24 h. AID 485297, 2010; further: % of control where 0% means no effect; nearly all actives have a fitted effect of over 60% in size
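Promoter activation is measured as luciferase luminescence in Huh7 cells stably transfected with a Rab9 promoter–luciferase construct, following 24 h compound exposure at 37 °C and 10 min reagent incubation at ambient temperature.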
NPC1 promoter act: qHTS Assay for NPC1 Promoter Activators; Huh7 NPC1 promoter luciferase reporter, 24 h; Potency, µM (doses to about 9.22 µM), for inactives: top-dose activation, usual class: activators; 320,000 tested, 2.4% active; further: % of control where 0% means no effect; nearly all actives have a fitted effect of over 60% in size
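Stable NPC1-promoter luciferase Huh7 line; cpd (DMSO) 24 h, 37 °C, 5% CO2; Amplite luciferase reagent 10 min RT; luminescence readout. qHTS format.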
FLuc modulator: qHTS profiling assay for firefly luciferase inhibitor/activator using purifed enzyme and Km concentrations of substrates (counterscreen for miR-21 project); purified FLuc, Km substrates, luminescence inhibition; AID 588342, 2011; 360,000 tested, 6.9% active; Potency, µM (highest dose often 57.5 µM), inactives show at the top dose activity change, negative = inhibition, actives largely listed as inhibitors;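 further: plate controls were vehicle for no effect and reference inhibitor for full effect; nearly all actives have a fitted effect of over 55% in size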
Target sequence (P08659 whole entry, looked up): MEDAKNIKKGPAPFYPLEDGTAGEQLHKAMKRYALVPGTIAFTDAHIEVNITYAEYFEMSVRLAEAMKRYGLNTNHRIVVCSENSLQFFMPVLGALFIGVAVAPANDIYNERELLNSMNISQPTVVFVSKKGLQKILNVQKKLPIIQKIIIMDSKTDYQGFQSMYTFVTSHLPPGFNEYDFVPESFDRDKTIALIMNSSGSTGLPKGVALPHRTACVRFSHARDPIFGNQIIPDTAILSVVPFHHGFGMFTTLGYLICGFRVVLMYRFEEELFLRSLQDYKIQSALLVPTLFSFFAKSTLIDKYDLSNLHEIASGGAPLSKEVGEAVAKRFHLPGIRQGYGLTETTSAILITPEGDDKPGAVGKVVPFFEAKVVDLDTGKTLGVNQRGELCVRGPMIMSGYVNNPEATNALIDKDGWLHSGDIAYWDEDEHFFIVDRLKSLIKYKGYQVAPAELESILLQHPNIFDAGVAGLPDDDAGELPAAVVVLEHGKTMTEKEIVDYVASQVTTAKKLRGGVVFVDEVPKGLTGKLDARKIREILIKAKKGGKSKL
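Purified P. pyralis luciferase, 10 nM final, with Km-level 10 uM D-luciferin and 10 uM ATP in 50 mM Tris acetate pH 7.5, 10 mM Mg acetate, 0.01% Tween-20, 0.05% BSA; 6-point qHTS titration about 60 µM downward; luminescence read.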
ELG1 genotoxic: qHTS screen for small molecules that induce genotoxicity in human embryonic kidney (HEK293T) cells expressing luciferase-tagged ELG1; HEK293T ELG1-luciferase reporter, luminescence, 16 h; Potency, µM (series often up to 46 µM), inactives show at the highest dose activity change, positive = activation, actives largely listed as activators; 330,000 tested, 1.3% active; further: % of control where 0% means no effect; nearly all actives have a fitted effect of over 60% in size
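Genotoxicity was scored as increased ELG1-luciferase reporter signal, measured by ONE-Glo luminescence (30 min, room temperature). Compound or vehicle exposure of the HEK293T reporter cells lasted 16 hr at 37°C.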
Luc counter: Counterscreen for Luciferase (Kinase-Glo TM) Inhibition; Luciferin 4-monooxygenase (Photuris pensylvanica), Q27757; Kinase-Glo luciferase, ATP luminescence, 8 min; Potency, µM (highest dose often 38.3 µM), without a hit: top-dose activity change, negative = inhibition, hits mostly inhibitors; 200,000 tested, 0.28% active; AID 1379, 2008; further: on the % scale 0 is the no-effect control and ±100 the full control effect; nearly all actives have a fitted effect of over 60% in size
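Light output from Kinase-Glo luciferase with luciferin and 10 uM ATP in 50 mM imidazole pH 7.2, KCl, MgCl2, Tween 20, BSA; compound pin-delivered, 8-min ambient incubation, then luminescence read.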
An asterisk follows results filed as active; ? = inconclusive; / = no result given; [ ] = remark or other dose. The call rests on the fitted dose curve; in most records, active means well fitted curve in the direction sought with a large enough effect; inconclusive means small, poorly fitted or top-dose-only effect, or another doubt; inactive means no such curve, though single readings can be large; an effect the other way counts as inactive or inconclusive. Potency means the concentration at half of the fitted maximal effect.

SMILES	SMN2 splice up	Rab9 promoter act	NPC1 promoter act	FLuc modulator	ELG1 genotoxic	Luc counter
CCOC(=O)c1c(C)[nH]c(C)c1S(=O)(=O)N1CCCC(C(=O)N2CCN(c3cccc(C)c3C)CC2)C1 (stereo not given)	/	/	/	-10.0%	/	/
c1ccc(-c2cc3ccccc3[nH]2)cc1	/	?	?	19µM*	?	/
Cn1cccc1C(=O)N1CCC2(CCCN(c3cccc(-c4ccccc4)c3)C2)CC1	-32.3%	/	/	/	/	1.7%
O=C(O)c1cccc(CSc2ncn[nH]2)c1	/	?	11.9%	19µM*	-0.8%	/
C=CCn1c(N)c(C(=O)Nc2ccccc2OC)sc1=S	/	24.6%	-3.1%	?	1.9%	/
CCOc1ccccc1N(C)C(=O)c1sc2nc3n(c(=O)c2c1C)CCCC3	/	/	/	-12.3%	/	/
COc1ccc(Cc2nc3c4cnn(-c5ccccc5Br)c4ncn3n2)cc1	6.1%	/	/	-4.3%	/	/
Cn1c(-c2ccccc2)cc(=O)c2ccccc21	7.5%	-0.3%	1.3%	-18.5%	1.7%	-2.1%
CC(=O)Nc1ccc(/C=N/NC(=O)c2cc3ccccc3nc2C)cc1	6.7%	-1.8%	-1.0%	-18.1%	1.1%	-0.1%
Nc1nc(-c2ccc([N+](=O)[O-])cc2)cs1	/	28.8%	16.2%	-1.3%	14.4%	/
Cc1cc(O)c(C(C)C)cc1CN1CCCCC1	-10.6%[9.22 µM]	/	/	/	/	1.1%[7.66 µM]
Cc1cc(C)c2cc3c(N)c(C(=O)N4CCOCC4)sc3nc2c1	/	?	?	10.7µM*	7.7%	-3.7%
O=C(NC1CCCCCCC1)c1cccc(Cl)c1	/	?	?	15.1µM*	?	/
CC(C)CC(=O)Nc1ccc(-c2nc3ccccc3c(=O)o2)cc1	7.6%	0.6%	3.4%	1.69µM*	19.4%	-8.3%
O=C(CCCn1c(=O)c2cccn2c2cccnc21)Nc1ccccc1Br	/	/	/	0.5%	/	/
CC1CCc2nn(CC(=O)Nc3ccccc3Cl)cc2C1 (stereo not given)	5.8%	/	/	-12.2%	/	/
CS(=O)(=O)Nc1ccc(C2=NN(C(=O)c3ccco3)C(c3ccc(F)cc3)C2)cc1 (stereo not given)	-56.5%	-2.6%	-3.0%	-2.7%	-4.1%	3.0%
CCC(C)c1ccccc1NC(=O)c1cc2cccc([N+](=O)[O-])c2[nH]1 (stereo not given)	/	-0.2%	18.2%	?	-10.0%	/
C/C=C/C=C\C(=O)Nc1cccc(C2=NOC3(C2)C[C@@H](C(N)=O)N(C(=O)c2cc([N+](=O)[O-])cc([N+](=O)[O-])c2C)C3)c1 (stereo not given in full)	/	-1.3%	-1.6%	7.57µM*	1.9%	/
O=S(=O)(Nc1ccc(-c2ccc(N3CCCCC3)nn2)cc1)c1ccc(OC(F)(F)F)cc1	/	/	/	21.3µM*	/	/
CCN1CCN(c2ccc(N=Cc3ccccc3O)cc2)CC1	-1.0%	0.8%	1.7%	21.3µM*	-1.4%	-2.2%
O=C(Nc1ccccc1)N1CCC(c2ccccc2)C1 (stereo not given)	17.8µM*	1.78µM*	1.58µM*	12µM*	?	-8.1%
Cc1ccsc1/C=N\NC(=O)c1n[nH]c2c1CCC2	1.58µM*	0.631µM*	1µM*	2.13µM*	?	7.08µM*
COc1ccccc1NC(=O)c1cc(=O)[nH]c2ccccc12	/	10.8%	10.7%	-2.9%	-1.1%	/
Cc1ccc(-c2nnc(SCc3ccccc3C#N)o2)cc1	2.24µM*	/	/	0.338µM*	/	/
SMILES	SMN2 splice up	Rab9 promoter act	NPC1 promoter act	FLuc modulator	ELG1 genotoxic	Luc counter
COc1ccccc1OCCC(=O)Nc1ccc2c(c1)OCO2	/	/	/	/	0.9%	/
Cc1nn(-c2ccc(Cl)nn2)c(=O)c2ccccc12	?	?	17.7%	16.9µM*	?	-3.5%
C=C(CC1([C@@H](NP(=O)(c2ccccc2)c2ccccc2)[C@H]2C[C@@H]2CCN(C(=O)OCC)S(=O)(=O)c2ccc(C)cc2)CC1)c1ccccc1	-24.0%	/	/	/	/	-1.5%
Cc1c(C(=O)Nc2ccc(F)cc2F)oc2c1-c1nn(Cc3c(F)cccc3Cl)cc1CC2	/	/	/	-13.7%	/	/
c1ccc(COc2ccc(Oc3nc(N4CCCCC4)nc(N4CCOCC4)n3)nn2)cc1	22.4µM*	-7.8%	-2.8%	0.9%	12.9%	2.2%
O=C(COC(=O)c1cccnc1Cl)Nc1ccc2c(c1)OCCO2	5.2%	-2.5%	-1.8%	8.49µM*	6.6%	-3.1%
Cc1ccc(C(=O)COC(=O)CCCC(=O)Nc2cc(C(F)(F)F)ccc2Cl)cc1C	-8.5%	-4.5%	-2.6%	2.39µM*	0.5%	0.6%
CC(C)(C)c1ccc(OCC(=O)N2CCN(c3ncccn3)CC2)cc1	/	9.5%	3.9%	?	-1.3%	/
O=C(O)COc1ccccc1/C=N/NC(=O)c1cc2ccccc2cc1O	/	2.9%	-4.8%	7.57µM*	-0.8%	/
Cc1[nH]n2c(=O)c3c(nc2c1-c1ccc(Cl)cc1)CCC3	/	-23.0%	-10.2%	0.9%	-18.1%	3.1%
S=C(NCc1ccccc1)Nc1ccc2ccccc2c1	/	?	2.24µM*	13.5µM*	?	/
Cc1cc(C)nc(N/N=C/c2ccccc2OCc2ccc(Cl)cc2)n1	30.0%	2.5%	8.6%	?	9.6%	0.4%
Cc1ccc(C#N)c(SCc2nnc(-c3ccc(Cl)cc3)o2)n1	-82.4%	0.8%	-1.5%	0.426µM*	?	1.9%
O=C(CCCN1C(=O)/C(=C/c2ccccc2Cl)SC1=S)NNC(=O)c1ccncc1	/	-13.6%	-13.2%	15.1µM*	-9.3%	/
COc1ccccc1N1CCN(C(=O)c2ccc(-c3nc4ccccc4s3)o2)CC1	/	24.4%	-3.5%	13.5µM*	-6.5%	/
CCOc1ccc(-n2c(=O)c3c4c(sc3n(Cc3cccc(Cl)c3)c2=O)CCCC4)cc1	6.4%	/	/	-0.8%	/	/
Cn1c(-c2cccs2)nc2ccccc21	12.6µM*	2.51µM*	3.98µM*	?	8.2%	-16.4%
O=C(C[n+]1ccccc1)Nc1c(Cl)cc(Cl)cc1Cl	/	?	6.1%	?	2.5%	-8.9%
O=C(O)c1ccc(Nc2nc(-c3cccnc3)cs2)cc1	/	?	?	5.36µM*	7.6%	/

From PubChem
